What all share (test): NCI-60 one-dose screen, 48 h (100 = growth as untreated, 0 = no growth, -100 = all killed)
The subject of one experiment is SR leukemia. The note with it: 10 µM unless noted.
A further experiment concerns RPMI-8226 leukemia. The note with it: 10 µM unless noted.
A further experiment relates to OVCAR-8 ovarian. The note with it: 10 µM unless noted.
The test system of the next experiment is OVCAR-5 ovarian. The note with it: 10 µM unless noted.
In another experiment the test system is OVCAR-4 ovarian. The note with it: 10 µM unless noted.
The subject of the next experiment is SK-OV-3 ovarian. The conditions noted are these: 10 µM unless noted.
Another experiment deals with IGROV1 ovarian. The note with it: 10 µM unless noted.
In a further experiment the test system is OVCAR-3 ovarian. The conditions noted are these: 10 µM unless noted.
For another experiment, the system named is HS 578T breast. The note with it: 10 µM.
The next experiment has as its system NCI/ADR-RES ovarian. The note with it: 10 µM unless noted.

This is part of a sample that, as a whole, favours compounds with a hit. Of some 83,000 tested, about 20% had one in any assay.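 Step 1: grow cells in 96-well plates. Step 2: add test compound at a single concentration. Step 3: incubate 48 h. Step 4: record percent growth.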 Values without a mark were called inactive. The source made the active and inactive calls. Rule for the calls: active = growth percent below 10; inactive = the rest.

Take `CNC(=O)c1cnc(C)nc1-c1cc(C(C)(C)C)c(O)c(C(C)(C)C)c1`: the growth was 85% with SR leukemia; 77.8% in the experiment on RPMI-8226 leukemia; 105% in the experiment with OVCAR-8 ovarian; 102% in the experiment with OVCAR-5 ovarian; 89.7% with OVCAR-4 ovarian; 97.5% in the experiment with SK-OV-3 ovarian. The growth in the experiment on IGROV1 ovarian was 103%; with OVCAR-3 ovarian, 116%; with HS 578T breast, 106%; with NCI/ADR-RES ovarian it was 110%.
For `O=C(c1ccccc1)C(c1ccccc1)N1CCOCC1` (stereo not given), the growth was 95.6% in the experiment with SR leukemia; 101% in the experiment with RPMI-8226 leukemia; 105% with OVCAR-8 ovarian; 105% in the experiment on OVCAR-5 ovarian; 108% with OVCAR-4 ovarian; 105% in the experiment on SK-OV-3 ovarian. In addition, the growth with IGROV1 ovarian is 104%; in the experiment with OVCAR-3 ovarian, 101%; in the experiment on HS 578T breast, 97%; in the experiment on NCI/ADR-RES ovarian, 98.6%.
For `O=C(NO)c1ccc(Cn2c(=O)n(-c3ccccc3F)c(=O)c3ccccc32)cc1`, the growth is 1.63% (active) in the experiment with SR leukemia; 13.3% with RPMI-8226 leukemia; -39.3% (active) with OVCAR-8 ovarian; 27.8% in the experiment on OVCAR-5 ovarian; 18.2% in the experiment with OVCAR-4 ovarian; 9.04% (active) in the experiment with SK-OV-3 ovarian. Further, the growth was -21.7% (active) in the experiment on IGROV1 ovarian, -17.8% (active) in the experiment with OVCAR-3 ovarian, 46.6% with HS 578T breast and 41.6% in the experiment on NCI/ADR-RES ovarian.
For `CCCCCCCC(=O)SCC/C=C/[C@@H]1CC(=O)NCc2cccc(n2)C2=N[C@@](C)(CS2)C(=O)N[C@@H](C(C)C)C(=O)N1`, the growth in the experiment on SR leukemia is 18.9%; in the experiment with RPMI-8226 leukemia, 17.1%; in the experiment on OVCAR-8 ovarian it was 32.1%; with OVCAR-5 ovarian, 25.5%; in the experiment on OVCAR-4 ovarian it was 34.4%; in the experiment with SK-OV-3 ovarian it was 10.3%. For the same molecule, the growth in the experiment on IGROV1 ovarian is 26%; with OVCAR-3 ovarian it was 22%; in the experiment on HS 578T breast, 26.2%; in the experiment on NCI/ADR-RES ovarian it was 86.7%.
As to `O=C(Cn1c(=O)ccn(CCCCCCCCOc2ccc(Br)cc2)c1=O)Nc1ccc(Oc2ccc(Cl)cc2)cc1`, the growth was 28.7% in the experiment on SR leukemia; 34.2% in the experiment with RPMI-8226 leukemia; 63.9% with OVCAR-8 ovarian; 108% with OVCAR-5 ovarian; 53.4% in the experiment on OVCAR-4 ovarian; 65.3% with SK-OV-3 ovarian. The growth in the experiment on IGROV1 ovarian was 77.2%; in the experiment on OVCAR-3 ovarian, 83.7%; in the experiment on HS 578T breast, 81.8%; in the experiment on NCI/ADR-RES ovarian, 42.7%.
Take `CC(C)(C)OC(=O)N1CCC(O)[C@@H](O[Si](c2ccccc2)(c2ccccc2)C(C)(C)C)[C@H]1/C=C/c1ccccc1` (stereo not given in full): the growth is 32.6% in the experiment on SR leukemia; 25.2% with RPMI-8226 leukemia; 59.5% in the experiment on OVCAR-8 ovarian; 71.5% in the experiment on OVCAR-5 ovarian; 21.3% in the experiment with OVCAR-4 ovarian; 56.3% in the experiment on SK-OV-3 ovarian. The growth was 60.6% in the experiment on IGROV1 ovarian, 43.6% in the experiment on OVCAR-3 ovarian, 55.8% with HS 578T breast and 69.3% in the experiment with NCI/ADR-RES ovarian.
With `COC(=O)[C@H](Cc1ccccc1)NC(=O)[C@@H](OC)[C@@H]1Cc2cc3cc(OC4CC(OC5CC(O)C(O)C(C)O5)C(O)C(C)O4)c(C)c(O)c3c(O)c2C(=O)[C@H]1OC1CC(OC2CC(OC3CC(C)(O)C(O)C(C)O3)C(O)C(C)O2)C(O)C(C)O1` (stereo not given in full), the growth was 7.89% (active) in the experiment on SR leukemia; -16.5% (active) in the experiment with RPMI-8226 leukemia; 7.42% (active) with OVCAR-8 ovarian; 8.6% (active) with OVCAR-5 ovarian; 1.44% (active) with OVCAR-4 ovarian; 17% in the experiment on SK-OV-3 ovarian. The growth is 25.5% in the experiment on IGROV1 ovarian, 5.7% (active) in the experiment with OVCAR-3 ovarian, -16.7% (active) in the experiment with HS 578T breast and 51.6% with NCI/ADR-RES ovarian.
On to `COc1ccc(C(=O)N2c3ccccc3Sc3ccccc32)c(F)c1`, for which the growth was 23% in the experiment on SR leukemia; 18.6% in the experiment with RPMI-8226 leukemia; 32.3% with OVCAR-8 ovarian; 62.1% with OVCAR-5 ovarian; 49.2% in the experiment with OVCAR-4 ovarian; 38.3% with SK-OV-3 ovarian. The growth with IGROV1 ovarian was 54.8%; with OVCAR-3 ovarian, -7.19% (active); with HS 578T breast, 15.9%; with NCI/ADR-RES ovarian, 1.71% (active).
For `COc1cnc2c(c1)C(=O)c1c-2n(CCCNC2=NCCS2)c(=O)c2cc(Cl)ccc12`, the growth in the experiment with SR leukemia was 2.52% (active); in the experiment with RPMI-8226 leukemia, -31.2% (active); in the experiment with OVCAR-8 ovarian, -25.1% (active); in the experiment with OVCAR-5 ovarian, 4.29% (active); in the experiment on OVCAR-4 ovarian, 49.5%; with SK-OV-3 ovarian it was 20.9%. For the same molecule, the growth is -57% (active) in the experiment with IGROV1 ovarian, -67.9% (active) with OVCAR-3 ovarian, 85.8% in the experiment on HS 578T breast and -14.5% (active) in the experiment with NCI/ADR-RES ovarian.
As to `CC(C)(C)C(=O)OCOP(=O)(OCOC(=O)C(C)(C)C)C1CCCN(OC(=O)c2ccccc2)C1=O` (stereo not given), the growth in the experiment with SR leukemia is 7.15% (active); in the experiment on RPMI-8226 leukemia, -30.8% (active); with OVCAR-8 ovarian, 7.36% (active); in the experiment on OVCAR-5 ovarian it was 65.5%; in the experiment on OVCAR-4 ovarian, 31.9%; in the experiment with SK-OV-3 ovarian, 20.6%. Moreover, the growth in the experiment on IGROV1 ovarian is 5.28% (active); with OVCAR-3 ovarian, 7.34% (active); with HS 578T breast, 8% (active); with NCI/ADR-RES ovarian, 3.76% (active).
Regarding `CCN(CC)C(=O)C[N+](C)(C)CCOC(c1ccccc1)c1ccccc1`, the growth in the experiment with SR leukemia was 108%; with RPMI-8226 leukemia, 114%; in the experiment with OVCAR-8 ovarian it was 110%; with OVCAR-5 ovarian it was 100%; with OVCAR-4 ovarian, 89.5%; with SK-OV-3 ovarian, 107%. For the same molecule, the growth in the experiment with IGROV1 ovarian was 102%; with OVCAR-3 ovarian, 103%; in the experiment with HS 578T breast it was 112%; in the experiment with NCI/ADR-RES ovarian it was 99.1%.
On to `COC(=O)[C@@H](NC(=O)[C@@H](OC)[C@@H]1Cc2cc3cc(OC4CC(OC5CC(O)C(O)C(C)O5)C(O)C(C)O4)c(C)c(O)c3c(O)c2C(=O)[C@H]1OC1CC(OC2CC(OC3CC(C)(O)C(O)C(C)O3)C(O)C(C)O2)C(O)C(C)O1)C(C)C` (stereo not given in full), for which the growth was -8.16% (active) in the experiment on SR leukemia; -1.18% (active) with RPMI-8226 leukemia; 12.6% in the experiment with OVCAR-8 ovarian; 2.67% (active) in the experiment with OVCAR-5 ovarian; 13.4% with OVCAR-4 ovarian; 20.4% in the experiment on SK-OV-3 ovarian. Also, the growth was 32.3% in the experiment on IGROV1 ovarian, 15.3% in the experiment on OVCAR-3 ovarian, -13.9% (active) with HS 578T breast and 69.6% in the experiment on NCI/ADR-RES ovarian.
Turning to `Cc1c(N)ccc(-c2ccc(N)c(C)c2S(=O)(=O)O)c1S(=O)(=O)O`, the growth with SR leukemia was 102%; in the experiment with RPMI-8226 leukemia it was 107%; in the experiment on OVCAR-8 ovarian, 107%; in the experiment on OVCAR-5 ovarian, 101%; in the experiment on OVCAR-4 ovarian it was 112%; with SK-OV-3 ovarian it was 111%. Further, the growth in the experiment with IGROV1 ovarian was 110%; in the experiment on OVCAR-3 ovarian, 124%; in the experiment with HS 578T breast, 106%; in the experiment on NCI/ADR-RES ovarian, 102%.
